PubChem BioAssay (NCATS)
Inconclusive results are not listed. A call without a number means that no potency is given here. Values without a mark were called inactive. Activity calls are given as the source filed them. Calls follow the shape of the dose curve; as a rule, active = well fitted curve in the direction sought with a large enough effect; inconclusive = small, poorly fitted or top-dose-only effect, or another doubt; inactive = no such curve, though single readings can be large; an effect the other way counts as inactive or inconclusive.

Key:
[1] = target: Cellular tumor antigen p53 (Homo sapiens) (UniProt P04637); experiment: Primary qHTS for small molecule compounds that upregulate eGFP-tagged delta133p53alpha (in N-terminal) cells. (AID 2060322); conditions: NCI-H358 eGFP-delta133p53alpha fluorescence, 24 h; activation: stronger effect = higher value; also: series mostly up to about 56 µM; nearly all actives have a fitted effect of over 75% in size
Cellular tumor antigen p53 (Homo sapiens), sequence (P04637 whole entry, looked up): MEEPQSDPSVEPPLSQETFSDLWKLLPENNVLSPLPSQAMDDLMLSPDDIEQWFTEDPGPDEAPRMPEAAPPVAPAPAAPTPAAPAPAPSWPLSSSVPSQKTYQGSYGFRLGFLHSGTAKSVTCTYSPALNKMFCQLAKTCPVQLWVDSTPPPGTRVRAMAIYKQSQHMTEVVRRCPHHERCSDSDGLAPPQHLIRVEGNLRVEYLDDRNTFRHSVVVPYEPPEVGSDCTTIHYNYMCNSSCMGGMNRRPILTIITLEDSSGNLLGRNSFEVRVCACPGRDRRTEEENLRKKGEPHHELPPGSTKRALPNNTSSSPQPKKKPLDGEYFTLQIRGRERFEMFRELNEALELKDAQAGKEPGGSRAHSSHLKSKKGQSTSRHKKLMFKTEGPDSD
Outline: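 NCI-H358 cells pre-induced 24 h with 10 ng/ml doxycycline to express N-terminal eGFP-delta133p53alpha, then dosed 24 h at 37C without doxycycline; fixed, Hoechst-stained, GFP intensity by laser scanning cytometry, normalized to DMSO (0%) and 57.5 uM 5-azacytidine (100%).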

[2] = target: Aldehyde dehydrogenase, mitochondrial (Homo sapiens) (UniProt P05091); experiment: qHTS for Inhibitors of the Aldehyde Dehydrogenase Family (ALDH2) Primary screen (AID 2061308); also: nearly all actives have a fitted effect of over 55% in size
[3] = target: Retinaldehyde dehydrogenase 3 (Homo sapiens) (UniProt P47895); experiment: qHTS for Inhibitors of the Aldehyde Dehydrogenase Family (ALDH1A3) Validation screen (AID 2061312); also: nearly all actives have a fitted effect of over 45% in size; also: potency is read from the fitted curve at half-maximal effect
[4] = target: Retinaldehyde dehydrogenase 3 (Homo sapiens) (UniProt P47895); experiment: qHTS for Inhibitors of the Aldehyde Dehydrogenase Family (ALDH1A3) Primary screen (AID 2061315); also: potency is read from the fitted curve at half-maximal effect
[5] = target: Retinaldehyde dehydrogenase 3 (Homo sapiens) (UniProt P47895); experiment: qHTS for Inhibitors of the Aldehyde Dehydrogenase Family (ALDH1A3) Confirmatory screens (AID 2061311); also: potency is read from the fitted curve at half-maximal effect; nearly all actives have a fitted effect of over 60% in size
[6] = target: Aldehyde dehydrogenase 1A1 (Homo sapiens) (UniProt P00352); experiment: qHTS for Inhibitors of the Aldehyde Dehydrogenase Family (ALDH1A1) Confirmatory screens (AID 2061316); also: nearly all actives have a fitted effect of over 65% in size; also: potency is read from the fitted curve at half-maximal effect

## O=C(C(Cc1cccc(C(F)(F)F)c1)NS(=O)(=O)c1cc(F)c2c(c1)CCNC2)N1CCCC1 (centres undefined)
[1]
  activation: -13.4%
[2]
  Potency: inactive
[3]
  Potency: inactive
[4]
  Potency: inactive

## Cc1nnc(-c2ccc(-c3ccc(C(=O)Nc4ccc(O)c(N5CCN(C)CC5)c4)cc3)c(C)c2)o1
[1]
  activation: -0.477%
[2]
  Potency: inactive
[3]
  Potency: inactive

## N=C(N)c1ccc2nc(-c3cc(CC(=O)NC(CC(=O)O)C(=O)O)cc(-c4cc(S(N)(=O)=O)ccc4O)c3O)[nH]c2c1 (centres undefined)
[1]
  activation: -8.59%
[2]
  Potency: inactive
[3]
  Potency: inactive
[4]
  Potency: inactive

## COc1cc(O)c(C(=O)O)c(CCc2ccccc2)c1
[1]
  activation: -15.3%
[2]
  Potency: inactive
[5]
  Potency: 12.7 µM (active)
[6]
  Potency: 10.1 µM (active)

## Cc1cccc(C#Cc2cc(F)cc(C#N)c2)n1
[1]
  activation: -6.68%
[2]
  Potency: inactive
[3]
  Potency: 5.62 µM (active)

## COc1cc(O[C@@H]2O[C@H](CO[C@H]3OC[C@](O)(CO)[C@H]3O)[C@@H](O)[C@H](O)[C@H]2O)cc(OC)c1O
[1]
  activation: -16.8%
[2]
  Potency: inactive
[5]
  Potency: 4.91 µM (active)
[4]
  Potency: 2.82 µM (active)
[6]
  Potency: inactive

## CN(C)CCCNc1nc(CN2CCN(C(c3ccc(Cl)cc3)c3ccc(Cl)cc3)CC2)nc2ccccc12
[1]
  activation: 16.2%
[2]
  Potency: inactive
[3]
  Potency: inactive
[4]
  Potency: inactive

## COc1cccc(CN(C(=O)CC(C)(C)C)C2CC(C(=O)N3CCNCC3)N(Cc3ccc4c(c3)OCO4)C2)c1 (centres undefined)
[1]
  activation: -10%
[2]
  Potency: inactive
[3]
  Potency: inactive
[4]
  Potency: inactive

## COc1cncc(C#Cc2ccccn2)c1
[1]
  activation: 1.43%
[2]
  Potency: inactive
[3]
  Potency: 22.4 µM (active)
